Assay results published in PubChem BioAssay (NCATS).
Results filed as inconclusive are left out. A call without a number means that no potency is given here. Calls of active or inactive are those of the source. Calls come from the whole dose curve; as a rule, active = well fitted inhibition curve with a large enough effect; inconclusive = small, poorly fitted or top-dose-only effect; inactive = flat fitted curve, though single readings scatter.

Tests used:
Experiment in all cases: qHTS profiling for inhibitors of Plasmodium falciparum proliferation (AID 504749); note: nearly all actives have a fitted effect of over 60% in size
Details in all cases: P. falciparum in erythrocytes, SYBR Green DNA, 72 h; series mostly up to 28.7 µM
CP286 = tested on: CP286
Outline: (§1)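 SYBR Green fluorescence of parasite DNA, read after lysis and overnight dark incubation, measured growth over 72 h in erythrocyte culture at 0.3% parasitemia and 2.5% hematocrit. Data normalised to DMSO and 0.29 uM artemisinin, with plate-drift correction.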

CP291 = tested on: CP291
Outline: as §1

CP297 = tested on: CP297
Outline: as §1

CP305 = tested on: CP305
Outline: as §1

CP315 = tested on: CP315
Outline: as §1

CP325 = tested on: CP325
Outline: as §1

CP329 = tested on: CP329
Outline: as §1

CP335 = tested on: CP335
Outline: as §1

DFO2036 = tested on: DFO2036
Outline: as §1

DIV14 = tested on: DIV14
Outline: as §1

DIV30 = tested on: DIV30
Outline: as §1

Dd2 = tested on: Dd2
Outline: as §1

ECU = tested on: ECU
Outline: as §1

FAB9 = tested on: FAB9
Outline: as §1

GB4 = tested on: GB4
Outline: as §1

HB3 = tested on: HB3
Outline: as §1

ICS = tested on: ICS
Outline: as §1

JCK = tested on: JCK
Outline: as §1

N140 = tested on: N140
Outline: as §1

DIV17 = tested on: DIV17
Outline: as §1
Potency is the fitted concentration of half-maximal effect.

Row | Compound | Potency (CP286) | Potency (CP291) | Potency (CP297) | Potency (CP305) | Potency (CP315) | Potency (CP325) | Potency (CP329) | Potency (CP335) | Potency (DFO2036) | Potency (DIV14) | Potency (DIV30) | Potency (Dd2) | Potency (ECU) | Potency (FAB9) | Potency (GB4) | Potency (HB3) | Potency (ICS) | Potency (JCK) | Potency (N140) | Potency (DIV17)
1 | COc1cc(NS(=O)(=O)c2ccc(N)cc2)ncn1 | inactive | inactive | inactive | inactive | inactive | inactive | inactive | inactive | inactive | inactive | inactive | inactive | inactive | inactive | inactive | inactive | inactive | inactive | inactive | –
2 | O=C(c1ccc(F)cc1)C1CCN(CCn2c(=S)[nH]c3ccccc3c2=O)CC1 | 3.98 µM (active) | 6.75 µM (active) | 6.75 µM (active) | 6.75 µM (active) | 15.1 µM (active) | 7.57 µM (active) | 6.75 µM (active) | – | 5.62 µM (active) | – | 12 µM (active) | 11.2 µM (active) | 4.47 µM (active) | – | 12 µM (active) | 11.2 µM (active) | 5.01 µM (active) | 11.2 µM (active) | 5.01 µM (active) | 13.5 µM (active)
3 | CC(C)=CCOc1ccc(/C=C/C(=O)c2ccc(OCC=C(C)C)cc2OCC(=O)O)cc1 | inactive | inactive | inactive | inactive | inactive | inactive | inactive | – | inactive | – | – | inactive | inactive | inactive | – | inactive | – | inactive | inactive | –
4 | Cc1cccc(C)c1NC(=O)CN1CCCCCC1 | inactive | inactive | inactive | inactive | inactive | inactive | inactive | inactive | inactive | inactive | – | inactive | inactive | inactive | – | inactive | inactive | inactive | inactive | –
5 | O=C(Nc1ccc([N+](=O)[O-])cc1)Nc1ccc([N+](=O)[O-])cc1 | 3.16 µM (active) | inactive | inactive | inactive | inactive | inactive | inactive | 4.78 µM (active) | inactive | – | inactive | – | inactive | inactive | inactive | – | 2 µM (active) | inactive | inactive | inactive
6 | CCOc1ccc(NC(C)=O)cc1 | inactive | inactive | inactive | inactive | inactive | inactive | inactive | – | inactive | inactive | inactive | inactive | inactive | inactive | inactive | inactive | inactive | inactive | inactive | inactive
7 | OC[C@H]1O[C@@H]2O[C@H]3[C@H](O)[C@@H](O)[C@@H](O[C@H]4[C@H](O)[C@@H](O)[C@@H](O[C@H]5[C@H](O)[C@@H](O)[C@@H](O[C@H]6[C@H](O)[C@@H](O)[C@@H](O[C@H]7[C@H](O)[C@@H](O)[C@@H](O[C@H]8[C@H](O)[C@@H](O)[C@@H](O[C@H]1[C@H](O)[C@H]2O)O[C@@H]8CO)O[C@@H]7CO)O[C@@H]6CO)O[C@@H]5CO)O[C@@H]4CO)O[C@@H]3CO | inactive | inactive | – | inactive | inactive | inactive | inactive | inactive | inactive | inactive | inactive | inactive | inactive | inactive | inactive | inactive | inactive | inactive | inactive | –
